From PubChem
Shown are actives, neighbours in structure and some others; about 4.6% of the full set was active somewhere.
AHR act – AHR activators, primary screen, cell-based, luminescence, luciferase reporter, human | Aryl hydrocarbon receptor (Homo sapiens), P35869 | AHR-responsive luciferase reporter cells | activation, % at 5 µM | 320,000 tested, 2.5% active; in the data active = activation above about 47%;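 note: 0% = vehicle wells and 100% = reference agonist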
Target sequence (P35869 whole entry, looked up): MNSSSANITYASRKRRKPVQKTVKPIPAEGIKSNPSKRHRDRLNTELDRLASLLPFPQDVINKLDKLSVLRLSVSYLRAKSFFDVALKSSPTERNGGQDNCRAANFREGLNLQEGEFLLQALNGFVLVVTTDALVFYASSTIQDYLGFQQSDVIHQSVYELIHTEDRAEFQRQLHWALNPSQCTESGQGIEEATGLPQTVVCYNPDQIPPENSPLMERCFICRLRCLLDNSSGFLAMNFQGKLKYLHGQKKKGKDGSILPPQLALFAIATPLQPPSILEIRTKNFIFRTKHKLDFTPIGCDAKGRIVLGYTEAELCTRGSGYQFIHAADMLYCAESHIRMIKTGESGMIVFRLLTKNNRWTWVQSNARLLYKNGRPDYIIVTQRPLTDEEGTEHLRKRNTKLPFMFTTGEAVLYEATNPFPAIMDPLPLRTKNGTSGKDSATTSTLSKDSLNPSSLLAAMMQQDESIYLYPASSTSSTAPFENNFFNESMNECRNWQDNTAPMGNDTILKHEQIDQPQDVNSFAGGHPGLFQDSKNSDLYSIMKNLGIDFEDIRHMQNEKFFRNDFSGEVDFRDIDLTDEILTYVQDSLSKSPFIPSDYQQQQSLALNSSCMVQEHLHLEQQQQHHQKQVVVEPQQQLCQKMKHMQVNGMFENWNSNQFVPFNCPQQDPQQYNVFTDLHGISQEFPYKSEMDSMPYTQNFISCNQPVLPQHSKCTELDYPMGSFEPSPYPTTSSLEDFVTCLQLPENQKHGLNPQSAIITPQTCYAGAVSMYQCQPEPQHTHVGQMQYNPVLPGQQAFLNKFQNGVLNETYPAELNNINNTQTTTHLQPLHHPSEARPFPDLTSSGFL
HSF-1 act – HSF-1 activators, primary screen, NIH3T3-HGL cells, MG132 stress, luminescence, single point; activation, % at 9 µM; 300,000 tested, 1.7% active; NIH3T3-HGL HSF-1 luciferase reporter, 8 h; 100% = twice DMSO control signal; AID 504408, 2011;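 active = mean replicate activation of at least 50% with a set share of replicates each reaching 50%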;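 note: 0% = median of the neutral control wells and 100% = twice that signal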
HSF1 inhib – HSF1 inhibitors in luciferase reporter cells, primary screen, cell-based, NIH3T3, luminescence. AID 2098, 2009. NIH3T3-HGL HSE-luciferase, MG132-induced, luminescence 8 h; stronger effect = lower value. activity change, negative = inhibition, % at 7.5 µM (by protocol). 300,000 tested, 0.77% active;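 active = more than half of replicate wells show activity change below -50%, luminescence cut by over half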;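 note: luciferase reports HSF-1 transcriptional activity via heat shock element; 0% = median of DMSO wells and -100% = zero luminescence signal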
FXN GAA850 act – FXN promoter activators, primary screen, cell-based, luciferase luminescence, HEK293 lucGAA850 | 360,000 tested, 0.56% active | AID 540364, 2011 | HEK293 lucGAA850 FXN promoter luciferase reporter, 24 h; percent of 10 µM SAHA response | activation, % at 6 µM;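 active = activation above the average of all compounds screened plus 3 SD, cutoff fixed separately per campaign, cut at about 7.5% in these data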;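 note: 0% = DMSO wells and 100% = 10 µM SAHA wells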
GAA30 FXN cntr – GAA30 FXN promoter activators, confirmation, counter-screen for GAA850 frataxin promoter activator project, cell-based, luminescence, HEK293, lucGAA30, triplicate | shares compounds with FXN GAA850 act | HEK293 lucGAA30 FXN promoter luciferase, 24 h; DMSO = 0%, 5 µM ipriflavone = 100% | activation, % at 6 µM | 1,900 tested, 66% active | AID 588350, 2011;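 active = mean activation above the mean of solvent-only control wells plus 3 SD, cut at about 22% in these data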;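 note: counterscreen of GAA850 promoter hits where activity marks nonselective or luminescence artifacts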
FXN GAA850 conf – FXN GAA850 promoter activators in reporter cells, confirmation, cell-based, luminescence, HEK293 lucGAA850, triplicate | shares compounds with FXN GAA850 act | HEK293 lucGAA850 FXN promoter luciferase reporter, 24 h; 100% = activation by SAHA | activation, % at 6 µM | 1,900 tested, 86% active | AID 588351, 2011;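 active = mean activation above a set limit taken from the primary screen, cut at about 8% in these data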;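 note: 0% = DMSO wells and 100% = 10 µM SAHA wells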
* marks the source's active call; other numbers are inactive results; ? = inconclusive; · = not tested or not shown.

SMILES	AHR act	HSF-1 act	HSF1 inhib	FXN GAA850 act	GAA30 FXN cntr	FXN GAA850 conf
N#Cc1ccc(/C=C(\C(=O)C(=O)O)c2ccc3ccccc3n2)cc1	20.4	34.5	30.1	8.3*	131.8*	43.0*
CCc1cccc2c(C(=O)CCl)c[nH]c12	27.1	11.7	11.0	8.2*	31.2*	21.2*
Cc1ccc(NC(=O)CCc2c(C)nn(-c3ccc(N4CCCCC4)nn3)c2C)cc1	10.4	46.8	20.1	0.8	·	·
CCn1c(O)c(/C=C2\C=Nc3ccccc32)sc1=Nc1ccccc1	8.7	18.2	9.1	12.7*	60.0*	27.1*
CC(=O)N1c2ccccc2[C@@H](C)[C@@H]1C	0.5	·	·	-0.1	·	·
Clc1ccc(-c2noc(CSc3nnc(Cc4cccs4)n3-c3ccccc3)n2)cc1	-0.3	24.4	0.2	15.5*	6.0	4.0
CCC(=O)N/C(N)=N/c1nc2ccccc2o1	-1.4	5.3	1.8	7.8*	113.2*	37.4*
Cc1ccc(Nc2nc(N)c([N+](=O)[O-])c(NCc3ccco3)n2)cc1	6.8	37.4	25.6	8.9*	67.4*	34.0*
O=C(NC1=NCCS1)c1sc2ccccc2c1Cl	-0.7	49.9	19.6	0.7	·	·
Cc1cccc(/C=C/C(=O)c2ccc([N+](=O)[O-])o2)c1	1.4	?	31.4	11.3*	-113.4	-33.5
COc1ccc(CC(N)c2csc(NC(=O)Nc3ccccc3Oc3ccccc3)n2)cc1 (stereo unspecified)	·	·	·	8.1*	1.9	6.8
Nc1ccc(S(=O)(=O)NCC(=O)OCCOc2ccccc2)cc1[N+](=O)[O-]	-0.7	-22.0	-4.8	-2.1	·	·
CC(C)N=c1scc(-c2cccs2)n1/N=C/c1ccc(O)c(O)c1O	3.2	·	·	9.0*	48.7*	22.6*
CN(CC(=O)NCc1ccc(F)cc1)S(=O)(=O)c1ccc2c(c1)c(=O)n(C)c(=O)n2C	-2.1	4.2	2.9	-0.3	·	·
CCCCOc1c(C(=O)Nc2ccccc2)nnn1-c1ccccc1	-0.7	-10.0	-0.1	0.6	·	·
Cc1ccc(C(=O)O)cc1NC(=S)NC(=O)C(c1ccccc1)c1ccccc1	4.8	-6.8	-3.9	1.5	·	·
CC(O)CNc1ncnc2cc(-c3ccc(F)cc3)sc12 (stereo unspecified)	14.4	32.7	18.2	10.3*	74.9*	30.2*
CCOC(=O)C1CCCN(C(=O)Nc2cccc(Cl)c2)C1 (stereo unspecified)	0.2	14.0	4.4	0.0	·	·
Cc1ccc(N(C(=O)c2nsc(Cl)c2Cl)C(C(=O)NC2CCCC2)c2ccc(O)cc2)cc1C (stereo unspecified)	2.4	14.9	3.3	9.5*	33.6*	14.0*
Cn1c2ccccc2c(=O)c2ccc(NCc3ccc4c(c3)OCO4)cc21	·	·	·	11.2*	71.4*	26.9*
CC[C@]1(C(=O)OC)[C@H]2C(=O)N(Cc3ccccc3)C(=O)[C@H]2[C@H]2CN=C(SCC3CC3)N21	·	·	·	16.6*	29.7*	17.9*
Cc1cc(C)n2nc(C(=O)N/N=C/c3ccccc3Cl)nc2n1	4.4	3.9	-4.0	0.5	·	·
CCOCC(=O)Nc1cccc(OC)c1	2.5	·	·	1.1	·	·
CCN(CC)S(=O)(=O)c1cc(NC(=O)CSc2nc3c(cc2C#N)C(=O)CC(C)(C)C3)ccc1C	-1.7	45.8	46.5	10.2*	6.4	3.5
CC(C)n1c(CNC(=O)c2ccccc2F)nnc1SCC(=O)NC1CCCCC1	·	·	·	1.4	·	·
SMILES	AHR act	HSF-1 act	HSF1 inhib	FXN GAA850 act	GAA30 FXN cntr	FXN GAA850 conf
O=C1/C(=C/c2ccccc2)Oc2cc(OC(=O)N3CCOCC3)ccc21	12.1	41.3	22.8	7.8*	61.6*	23.7*
COc1ccc2c(c1OC)C(=O)N(c1ccc(C)cc1)C2	-0.3	-20.3	-0.6	1.1	·	·
CCCNC(=O)C1CCN(c2ccc(S(=O)(=O)N3CCOCC3)cc2Cl)CC1	-5.3	·	·	-1.1	·	·
CN(c1ccccc1)c1ccc(/C=N/N2CCOCC2)cc1	2.2	60.9*	18.9	7.9*	113.7*	36.4*
COc1ccc(-c2nnc(N(C)C(=O)c3ccno3)s2)cc1	3.2	12.0	10.6	11.9*	99.3*	29.9*
Cc1ccc(-n2c(C)nn(CCOc3ccccc3)c2=O)cc1	11.3	23.3	11.5	9.3*	98.3*	27.1*
COc1ccc(-c2cnn3c4c(c(C)nc23)CCN4C(C)C)cc1OC	19.8	10.7	12.3	9.8*	79.6*	36.3*
Cc1cc(-c2ccc(C(=O)O)s2)cnc1N	3.5	-13.1	-9.2	2.2	·	·
Nc1nc(Nc2ccccc2)nc(N2CCCC2)c1[N+](=O)[O-]	28.7	40.7	32.4	11.2*	74.9*	38.8*
COc1ccc(N=c2oc3cc(O)ccc3cc2C(=O)NCC2CCCO2)c(OC)c1 (stereo unspecified)	-12.8	28.8	13.1	9.7*	5.4	17.8*
O=C(N/N=C/c1ccc(OCc2ccc(F)cc2)cc1)c1ccccc1	5.4	·	·	-1.2	·	·
CC1=CC(C)(C)Nc2ccc(OC(=O)CCN3C(=O)c4ccccc4C3=O)cc21	-7.3	-1.0	-1.3	11.0*	-15.7	22.6*
Cc1ccc(C(=O)OCC(=O)c2cc(C)n(CC3CCCO3)c2C)cc1 (stereo unspecified)	-2.8	-42.8	-38.8	-3.5	·	·
O=S(=O)(c1cccs1)N1CCN(c2ccccc2F)CC1	-0.3	-6.6	-0.5	7.7*	12.3	6.9
COc1ccc(NC(=O)c2cc3ccccc3o2)cc1OC	-0.7	14.8	14.4	3.3	·	·
Cc1ccc(OCCn2cnc3c(N)ncnc32)cc1	-0.7	-7.3	-1.6	8.0*	-8.0	9.8*
N#Cc1c(/N=C/c2cccs2)sc2c1CCCCC2	0.4	-19.6	-7.9	-1.2	·	·
Cc1ccccc1NS(=O)(=O)c1ccc(C2CNC(=O)C2)cc1 (stereo unspecified)	7.5	-3.4	-3.6	-1.6	·	·
CCC(=O)N1CCN(c2ccc(NC(=O)c3ccc([N+](=O)[O-])o3)cc2Cl)CC1	·	128.4*	115.0	9.3*	42.2*	25.6*
CCCC[n+]1c(-c2ccc(Cl)cc2Cl)csc1Nc1ccccc1	2.6	24.4	-1.9	2.1	·	·
O=C1CC(c2cccc(Cl)c2)c2cc3c(cc2N1)CCC3 (stereo unspecified)	7.8	-3.5	0.6	-1.3	·	·
NC(Cc1ccc(C(F)(F)F)cc1)c1csc(NC(=O)Nc2ccccc2Oc2ccccc2)n1 (stereo unspecified)	·	·	·	11.7*	-19.5	8.2*
O=c1c2ccccc2[nH]c2ccc(O)cc12	12.0	4.3	-6.9	8.2*	39.1*	17.7*
COc1ccc(NC(=O)c2cccs2)cc1NC(=O)c1ccco1	11.4	2.2	1.3	0.8	·	·
Cc1nc(N2N=C(c3ccc(Cl)cc3)CC2c2ccco2)sc1C(=O)N(C)C (stereo unspecified)	27.5	16.4	5.9	10.7*	26.5*	21.9*
